Screening results (PubChem BioAssay)
Rows were chosen to be rich in hits. Some 2.4% of all compounds tested hit in one or more screens of this group.
Pol eta inh: blocks human DNA polymerase eta activity; Q9Y253; recombinant Pol eta, fluorescent DNA replication assay; Potency, µM (titrated, usually from 114 µM), for the others: at the highest dose activity change, negative = inhibition, most hits filed as inhibitors; hit rate 1.2% among 390,000; also: % is scaled to controls: 0 for no effect and ±100 for the full control effect
Target sequence (Q9Y253 whole entry, looked up): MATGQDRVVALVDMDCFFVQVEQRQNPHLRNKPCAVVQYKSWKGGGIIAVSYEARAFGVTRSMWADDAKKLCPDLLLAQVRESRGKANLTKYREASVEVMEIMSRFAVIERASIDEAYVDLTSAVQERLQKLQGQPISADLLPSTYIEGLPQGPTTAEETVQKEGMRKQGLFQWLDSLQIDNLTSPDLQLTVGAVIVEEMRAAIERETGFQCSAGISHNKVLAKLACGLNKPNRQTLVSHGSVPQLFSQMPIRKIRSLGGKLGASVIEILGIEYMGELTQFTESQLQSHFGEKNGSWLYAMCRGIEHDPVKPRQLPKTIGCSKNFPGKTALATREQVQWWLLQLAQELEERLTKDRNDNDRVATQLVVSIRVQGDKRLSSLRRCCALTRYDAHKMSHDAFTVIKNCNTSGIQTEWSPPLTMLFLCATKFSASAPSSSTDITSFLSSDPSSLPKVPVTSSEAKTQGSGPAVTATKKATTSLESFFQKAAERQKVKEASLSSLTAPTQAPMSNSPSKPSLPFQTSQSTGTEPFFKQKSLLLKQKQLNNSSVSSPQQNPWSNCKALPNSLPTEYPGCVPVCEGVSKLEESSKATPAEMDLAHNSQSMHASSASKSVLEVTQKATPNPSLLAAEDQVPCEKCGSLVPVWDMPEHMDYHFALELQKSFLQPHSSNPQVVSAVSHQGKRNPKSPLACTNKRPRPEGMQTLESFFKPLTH
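Pol eta (10 nM) was preincubated with compounds for 15 min at room temperature, after which fluorescent replication substrate (50 nM final) was added to start the reaction. Fluorescence was read kinetically at 0 and 10 min.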
Pol iota inh: inhibitors of human DNA polymerase iota; hit rate 1% among 390,000; AID 588590; Pol iota fluorescent replication assay, 10 min; Potency, µM (titrated, usually from 115 µM), for inactives: top-dose activity, negative = inhibition, most hits filed as inhibitors
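Fluorescent replication assay read twice, at 0 min and 10 min after adding 50 nM (final) substrate. Enzyme (10 nM) and compounds were first incubated 15 min at room temperature; enzyme-free buffer wells were negative controls.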
FEN1 inhibitor: blocks human flap endonuclease 1. Recombinant FEN1 flap cleavage, fluorescence, 15 min. AID 588795. hit rate 0.35% among 390,000. Potency, µM (doses to about 114 µM), without a hit: at the top dose activity change, negative = inhibition, most hits filed as inhibitors; also: % is scaled to controls: 0 for no effect and ±100 for the full control effect; nearly all actives have a fitted effect of over 65% in size
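Enzyme 10 nM, 15 min RT preincubation with compound; start with substrate 50 nM final; reads at 0 and 15 min; qHTS titration, four-parameter Hill fit.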
Pol kappa inh: inhibitors of human DNA polymerase kappa | hit rate 0.53% among 400,000 | Q9UBT6 | purified Pol kappa, fluorescent DNA synthesis assay, 10 min | Potency, µM (doses to about 107 µM), inactives show top-dose activity, negative = inhibition, usual class: inhibitors; also: % is scaled to controls: 0 for no effect and ±100 for the full control effect
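10 nM Pol kappa preincubated 15 min at room temperature with compounds, then reaction started with substrate at 50 nM final. Fluorescence read kinetically at 0 and 10 min; buffer-only wells served as negative control.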
POLB inh: blocks human DNA polymerase beta activity; P06746; Pol beta primer extension/strand displacement, fluorescence kinetic; Potency, µM (doses to about 114 µM), without a hit: top-dose activity change, negative = inhibition, actives largely listed as inhibitors; hit rate 1.3% among 340,000; also: % is scaled to controls: 0 for no effect and ±100 for the full control effect
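Preincubation: enzyme (10 nM) with compound, 15 min, RT. Reaction: substrate added to 50 nM final. Reads: 0 and 10 min. Analysis: normalized, Hill fit.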
WRN inhibitor: inhibitors of human WRN helicase | WRN helicase unwinding, fluorescent forked duplex, kinetic | Potency, µM (doses to about 114 µM), inactives show at the top dose activity change, negative = inhibition, actives largely listed as inhibitors | hit rate 0.46% among 360,000 | AID 651768; also: % is scaled to controls: 0 for no effect and ±100 for the full control effect; nearly all actives have a fitted effect of over 55% in size
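Enzyme (20 nM final) and test compound sit together 15 min at room temperature before substrate addition. Substrate is a single-forked duplex oligonucleotide (100 nM) labelled with fluorophore and quencher, with 2 mM ATP; helicase unwinding raises red fluorescence, read kinetically.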
Starred values were filed as active, the others as inactive; ! = repeats disagree; [ ] = dose if it differs, or a comment. Calls follow the shape of the dose curve; as a rule, active = well fitted curve in the direction sought with a large enough effect; inconclusive = small, poorly fitted or top-dose-only effect, or another doubt; inactive = no such curve, though single readings can be large; an effect the other way counts as inactive or inconclusive. Potency is read from the fitted curve at half-maximal effect.

How did COc1ccc(C(=O)C[n+]2cccc3cc(Cl)ccc32)cc1 do in these assays?
Pol iota inh: inconclusive; FEN1 inhibitor: -5%; Pol kappa inh: inconclusive

Results for Cc1cc(C)nc(NC(=O)c2ccc([N+](=O)[O-])o2)n1 ?
Pol eta inh: inconclusive; Pol iota inh: 71µM*; FEN1 inhibitor: -14%; Pol kappa inh: -34%; POLB inh: -27%; WRN inhibitor: -10%

Results for CC(=O)Nc1ccc(NC(=O)CCc2nc3sc4c(c3c(=O)[nH]2)CCCC4)cc1 ?
Pol eta inh: inconclusive; Pol iota inh: 40µM*; FEN1 inhibitor: 9%; Pol kappa inh: -43%; WRN inhibitor: -13%

What do the screens show for `c1nc(SSc2ncnc3nc[nH]c23)c2[nH]cnc2n1`?
Pol eta inh: -11%; Pol iota inh: inconclusive; FEN1 inhibitor: 1%; Pol kappa inh: -5%; WRN inhibitor: 40µM*

Results for COc1ccc2c(c1)sc1ncc(C(=O)NCc3cccc(C)c3)c(=O)n12 ?
Pol eta inh: -4%; Pol iota inh: 3%; FEN1 inhibitor: -10%; Pol kappa inh: 5%; POLB inh: 47%

How did CCN(CC)S(=O)(=O)c1ccc(N=Nc2c(C)[nH]n(C(N)=S)c2=O)cc1 do in these assays?
Pol eta inh: 7%; Pol iota inh: 24%; FEN1 inhibitor: 2%; Pol kappa inh: -3%; POLB inh: 40µM*; WRN inhibitor: 0%

Results for C(=N\Nc1ccc2nncn2n1)/c1ccco1 ?
Pol eta inh: -19%; Pol iota inh: 150%; FEN1 inhibitor: -1%; Pol kappa inh: -9%; POLB inh: -25%; WRN inhibitor: -6%

What do the screens show for `CC1(OC(=O)C2CCCC2)C(=O)C=C2C=C(c3ccsc3)OC=C2C1=O` (stereo not given)?
Pol eta inh: 32µM*; Pol iota inh: 45µM*; FEN1 inhibitor: inconclusive; Pol kappa inh: inconclusive; POLB inh: 35µM*; WRN inhibitor: inconclusive

Results for O=c1cc(CSc2nnc(-c3cccs3)n2Cc2ccccc2)nc2sc3ccccc3n12 ?
Pol eta inh: inconclusive; Pol iota inh: 13µM*; FEN1 inhibitor: -1%; Pol kappa inh: 79µM*; POLB inh: 10µM*; WRN inhibitor: -9%

What do the screens show for `COc1cc(SC)ccc1C(=O)Nc1c(C)cccc1C`?
Pol eta inh: -20%; Pol iota inh: 138%; FEN1 inhibitor: 4%; Pol kappa inh: -2%; POLB inh: -3%; WRN inhibitor: -2%

Results for O=[N+]([O-])c1ccc(O)c(/C=N/n2cnc3ccccc32)c1 ?
Pol eta inh: -18%; Pol iota inh: 4%; FEN1 inhibitor: 14%; Pol kappa inh: -10%; POLB inh: 1%; WRN inhibitor: -5%

How did Cc1cc(=O)oc2cc(OCC(=O)Nc3ccc(O)c(C(=O)O)c3)ccc12 do in these assays?
Pol eta inh: inconclusive; Pol iota inh: inconclusive; FEN1 inhibitor: -25%; Pol kappa inh: -17%; POLB inh: inconclusive

Results for O=S(=O)(c1ccc2ncccc2c1)N1CCN(c2nc(-c3cccs3)nc3ccccc23)CC1 ?
Pol iota inh: 2%; FEN1 inhibitor: -11%; Pol kappa inh: -10%

Results for Nc1ccc(/C=C/c2ccc(N)cc2S(=O)(=O)O)c(S(=O)(=O)O)c1 ?
Pol kappa inh: 3.2µM*

What do the screens show for `O=C(CCCN1C(=O)/C(=C/c2ccccc2Cl)SC1=S)NCCCN1CCOCC1`?
Pol eta inh: -1%; Pol iota inh: inconclusive; FEN1 inhibitor: -7%; Pol kappa inh: -3%; POLB inh: 3%; WRN inhibitor: 89µM*

How did CC(=O)NC(Cc1c(F)c(F)c(F)c(F)c1F)C(=O)NCC(N)C(=O)c1ccccc1 (stereo not given) do in these assays?
Pol iota inh: -7%; FEN1 inhibitor: -2%; Pol kappa inh: 5%

Results for CCn1c(SCC(=O)NC(=O)NCc2ccco2)nc2sc(C)c(C)c2c1=O ?
Pol eta inh: inconclusive; Pol iota inh: 28µM*; FEN1 inhibitor: 3%; Pol kappa inh: inconclusive; POLB inh: 20µM*; WRN inhibitor: inconclusive

Results for S=c1[nH]c(=S)c2[nH]cnc2[nH]1 ?
Pol iota inh: 79µM*; FEN1 inhibitor: -1%; Pol kappa inh: -11%

How did C#CCOc1ccc(-c2nnc(Nc3cccc(C)c3)c3ccccc23)cc1 do in these assays?
Pol eta inh: -7%; Pol iota inh: inconclusive; FEN1 inhibitor: inconclusive; Pol kappa inh: 89µM*; POLB inh: 0%

What do the screens show for `COc1ccc(CCn2c(=S)[nH]c(=O)c3[nH]cnc32)cc1OC`?
Pol iota inh: 21%; FEN1 inhibitor: 5%; Pol kappa inh: -12%

How did CCCOc1ccc(/C=N/NC(=O)CSc2ccccn2)cc1OC do in these assays?
Pol eta inh: -12%; Pol iota inh: 18%; FEN1 inhibitor: -15%; Pol kappa inh: -22%; POLB inh: 79µM*; WRN inhibitor: -6%

Results for Cc1cc(-c2csc(N)n2)c(C)n1Cc1ccco1 ?
Pol eta inh: 1%; Pol iota inh: inconclusive; FEN1 inhibitor: inconclusive; Pol kappa inh: 10µM*; POLB inh: -1%; WRN inhibitor: -10%

How did C/C=C\C=C\C(=O)N1CC2(CC(c3cccc(NC(=O)COc4ccc(Cl)cc4)c3)=NO2)C[C@H]1C(N)=O (stereo not given in full) do in these assays?
Pol eta inh: -21%; Pol iota inh: inconclusive; FEN1 inhibitor: -23%; Pol kappa inh: -19%; POLB inh: 8%; WRN inhibitor: -11%

What do the screens show for `O=S(=O)(O)c1cc(O)c2c(N=Nc3ccc(Nc4ccccc4)c4c(S(=O)(=O)O)cccc34)cc(S(=O)(=O)O)cc2c1`?
Pol kappa inh: 3.2µM*

What do the screens show for `O=C(O)CC(Sc1n[nH]c(=S)s1)C(=O)O` (stereo not given)?
Pol eta inh: 25%; Pol iota inh: inconclusive; FEN1 inhibitor: 12%; Pol kappa inh: -21%; POLB inh: 25µM*; WRN inhibitor: 4%

How did COc1ccccc1/C=N/Nc1nncc2ccccc12 do in these assays?
Pol eta inh: 3%; Pol iota inh: 63%; FEN1 inhibitor: -1%; Pol kappa inh: -12%; POLB inh: 3%; WRN inhibitor: -33%[57.1 µM]

What do the screens show for `COc1cc(C2CC(=O)Oc3cc(C)c(Cl)cc32)cc(OC)c1OC` (stereo not given)?
Pol kappa inh: -13%
